TDP1 cell CPT: growth inhibition of DT40 Tdp1-/-;hTDP1 cells with camptothecin (screen for TDP1 inhibitors); chicken DT40 Tdp1-/-;hTDP1 cells + 20 nM CPT, ATP luminescence, 48 h; Potency, µM (highest dose often 46.2 µM), without a hit: top-dose activity change, negative = growth inhibition, most hits filed as inhibitors; hit rate 12% among 420,000; AID 686979; further: potency means the concentration at half of the fitted maximal effect; nearly all actives have a fitted effect of over 55% in size
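Cell growth measured by CellTiter-Glo luminescence after a minimum 48 h, 37 C compound exposure with 20 nM CPT in Tdp1-knockout DT40 cells stably expressing hTDP1, seeded 400/well; qHTS titration format.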
HT1080 IDH1KD tx: HT-1080 IDH1 knockdown cell toxicity (counter line). Potency, µM (titrated, usually from 46.1 µM), for the others: at the highest dose activity, negative = toxicity, actives largely listed as cytotoxic. hit rate 2% among 360,000. HT-1080 IDH1 knockdown viability, ATP luminescence, 48 h;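 further: potency means the concentration at half of the fitted maximal effect; 0% = DMSO wells and -100% = cell-free medium wells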
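Viability of IDH1-knockdown HT-1080 fibrosarcoma cells was assessed by CellTiter-Glo after 48 h at 37 °C with titrated compound; concentration-effect curves were classified by fit quality and response size.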
IL1B secr inh: blocks inflammasome-driven IL-1 beta release; hit rate 4.7% among 360,000; THP-1 LPS/ATP IL-1B secretion, AlphaLISA, 16 h; stronger effect = lower value; activity change, % at 57.5 µM; in the data active means activity change below about -50%; inconclusive means mostly about -30% to -49%
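Secreted IL-1B measured by AlphaLISA bead assay after 16 h compound exposure of THP-1 cells; compounds (final up to 57.5 uM) added 1 h before LPS (250 ng/mL) and ATP (1.25 mM) stimulation; lower signal means less secretion.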
HT1080-NT tox: kills 2HG-producing HT-1080-NT fibrosarcoma cells | HT-1080-NT fibrosarcoma viability, CellTiter-Glo ATP luminescence, 48 h | hit rate 1.6% among 360,000 | Potency, µM (doses to about 46.1 µM), inactives show top-dose activity, negative = less viability, actives largely listed as cytotoxic | AID 686970;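 further: NT is the 2HG producing partner of a matched IDH1 knockdown line; potency means the concentration at half of the fitted maximal effect; 0% = DMSO-treated cells and -100% = media-only wells without cells; nearly all actives have a fitted effect of over 55% in size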
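Compounds were tested in concentration-response format on HT-1080-NT cells for 48 hours at 37 degrees C. Cell viability came from CellTiter-Glo luminescence; curves were classified by r2, response magnitude and activity.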
DT40 TDP1 no CPT: qHTS for Inhibitors of human tyrosyl-DNA phosphodiesterase 1 (TDP1): qHTS in cells in absence of CPT | Potency, µM (titrated, usually from 46.2 µM), without a hit: at the top dose activity change, negative = growth inhibition, usual class: inhibitors | DT40 Tdp1-/- hTDP1 cells, no CPT, ATP luminescence, 48 h | hit rate 15% among 420,000 | AID 686978, 2013; further: potency means the concentration at half of the fitted maximal effect; nearly all actives have a fitted effect of over 55% in size
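Stably hTDP1-transfected Tdp1-null chicken DT40 cells were treated with library compounds minus camptothecin and grown for at least 48 hr at 37 °C, after which cellular ATP was quantified by luminescence.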
uPA surface inh: blocks generation of uPA at the cell surface; cell surface uPA generation assay, qHTS; Potency, µM (highest dose often 38.3 µM), inactives show top-dose activity change, negative = inhibition, usual class: inhibitors; hit rate 0.31% among 330,000; active means well fitted inhibition curve with a large enough effect; inconclusive means small, poorly fitted or top-dose-only effect; inactive means no such curve, though single readings can be large or run the other way; tested in mouse RAW 264.7 cells; further: potency means the concentration at half of the fitted maximal effect; nearly all actives have a fitted effect of over 55% in size
Starred values were filed as active, the others as inactive; ? = inconclusive; . = no result shown; [ ] = remark or other dose. Sampled rows, rich in hits. Any-hit rate of the full collection: about 19%. Unless noted, the call rests on the fitted dose curve; in most records, active means well fitted curve in the direction sought with a large enough effect; inconclusive means small, poorly fitted or top-dose-only effect, or another doubt; inactive means no such curve, though single readings can be large; an effect the other way counts as inactive or inconclusive. Unless noted, on the % scale 0 is the no-effect control and ±100 the full control effect.

SMILES | TDP1 cell CPT | HT1080 IDH1KD tx | IL1B secr inh | HT1080-NT tox | DT40 TDP1 no CPT | uPA surface inh
Cc1cc(=O)[nH]c(NN=Cc2cc(Br)ccc2O)n1 | 2.6µM* | ? | ? | -22% | 2.9µM* | -12%
O=C1NC(NS(=O)(=O)c2ccccc2)(C(F)(F)F)C(=O)N1Cc1ccccc1 (centres undefined) | -5% | 4% | -3 | 1% | 27% | 6%
CCOC(=O)c1[nH]c2ccc(OC)cc2c1NC(=O)OC | 3% | 8% | -5 | 10% | -7% | 3%
CSc1ncccc1C(=O)OCC(=O)c1[nH]c(C)c(C(C)=O)c1C | 18µM* | 2% | 0 | 1%[9.24 µM] | ? | -9%
CCCc1nc2ccccc2c(C(=O)OCC(=O)NCc2ccc3c(c2)OCO3)c1CC | ? | -23% | -5 | -20% | ? | -1%
COc1ccc(C(=O)Nc2cccc(-c3cc4ccccc4oc3=O)c2)cc1[N+](=O)[O-] | 1% | ? | 3 | 16µM* | ? | 1%
O=C(CSc1nc2nn(-c3ccccc3)c(=O)c-2c2n1CCCCC2)Nc1ccc(F)cc1F | 3% | 1% | -56* | -7% | 19% | 13%
O=C(N[C@@H]1C/C=C\C[C@H](CC(=O)N(CCO)Cc2ccccc2)C(=O)NC[C@@H](c2ccccc2)OC1=O)OCC1c2ccccc2-c2ccccc21 | 6.5µM* | ? | -13 | ? | 5.8µM* | ?
Cc1ccc(S(=O)(=O)Nc2nc3ccccc3nc2NCC2CCCO2)cc1C (centres undefined) | 21µM* | -6% | 21 | -1% | ? | -5%
CC(C)C1NC2(C(=O)c3ccccc3C2=O)C2C(=O)N(c3ccc(F)cc3)C(=O)C12 (centres undefined) | 26µM* | -4% | 7 | -4% | 26µM* | -1%
O=c1[nH]c(=O)n(C2CCCO2)cc1F (centres undefined) | 1% | 7% | 2 | 15% | 1% | 0%
CCc1ccc(C(=O)OCC(=O)Nc2c(C)n(C)n(-c3ccccc3)c2=O)cc1 | -7% | 1% | -28 | -5% | -2% | .
CCC(=O)OCC(=O)C1(OC(=O)CC)C(C)CC2C3CCC4=CC(=O)C=CC4(C)C3(Cl)C(O)CC21C (centres undefined) | ? | . | . | . | -12% | .
Cc1nn2c(=O)cc(COC(=O)c3ccc(NC(=O)COc4ccc(C)c(C)c4)cc3)nc2s1 | -30% | . | . | . | ? | .
O=C(N/N=C/c1ccco1)c1cccc(N2Cc3ccccc3C2)c1 | -1% | 6% | 2 | 9% | -29% | -13%
C=CCNC(=O)COc1ccc(S(=O)(=O)NC2CCCCC2)cc1 | ? | 5%[9.24 µM] | 6 | 5% | -22% | 9%
COCCCNC(=O)C1CCN(c2ncnc3c2nc2n3CCCCC2)CC1 | 15% | . | . | . | -1% | .
COc1ccc(-n2cc(C(=O)c3cc4ccccc4oc3=O)c(C(C)=O)n2)cc1 | 23µM* | 3% | ? | 0% | ? | -1%
CC1C/C(=C/c2ccncc2)C(=O)/C(=C/c2ccncc2)C1 (centres undefined) | 0.65µM* | 3.7µM* | -84* | ? | 0.58µM* | 3.5µM*
COc1ccc(-n2c(SCc3nnc(-c4ccccc4)o3)nnc2-c2ccccc2)cc1 | -8% | -17% | -20 | -13% | ? | 9%
COc1ccccc1CNC(=O)C1(C)CCN1Cc1ccc2ccccc2c1 (centres undefined) | -95% | ? | -10 | ? | -98% | .
Cc1ccc(OCCNC(=O)c2ccccc2F)cc1 | 10% | 16% | 29 | 16% | -18% | 5%
Cc1nn(-c2ccccc2)c(=S)n1-c1ccccc1 | 21µM* | -7% | 42 | -1% | 13µM* | -9%
COc1ccc(CCC(=O)Nc2ccc3c(c2)OCO3)cc1OC | -5% | 8% | 1 | -26% | -4% | -2%
O=C(CC[C@H]1O[C@@H](n2ccc(=O)[nH]c2=O)[C@H](O)[C@@H]1O)NCCCc1ccccc1 | 4% | 11% | 0 | 3% | -3% | .
SMILES | TDP1 cell CPT | HT1080 IDH1KD tx | IL1B secr inh | HT1080-NT tox | DT40 TDP1 no CPT | uPA surface inh
Cc1nc(-c2ccccc2)sc1C(=O)Nc1ccc(S(N)(=O)=O)cc1 | -25% | -1% | -5 | ? | 13µM* | 3%
O=C(N/N=C/c1cc([N+](=O)[O-])ccc1O)c1c[nH]c2ccccc12 | ? | 15µM* | 209 | ? | ? | -11%
COc1ccc(-n2c(-c3ccc(C(C)(C)C)cc3)n[nH]c2=S)c(OC)c1 | 16µM* | -8% | -1 | -4% | 23µM* | .
CCCCN(CCCC)c1nc(OC)nc(-n2nnc(C(C)=O)c2C)n1 | 23µM* | -12% | -1 | 0% | ? | -10%
Cc1ccc2c(CC(=O)NCCc3ccc(S(N)(=O)=O)cc3)coc2c1 | -5% | 1% | -5 | 10% | 9% | -1%
CCC1=[N+](CC(=O)c2ccc(Br)cc2)CCn2c(C)ccc21 | ? | -7% | 2 | -9% | 10µM* | -9%
O=C(CN1CCOCC1)Nc1ccc(F)cc1 | -8% | -1% | 9 | 9% | -6% | 21%
C=CC(=O)Nc1ccc(N(C)c2ccnc(Nc3ccc(N4CCN(C)CC4)cc3)n2)cc1 | ? | -22% | -77* | -28% | 16µM* | ?
COc1cc(=O)n2c(c1C(=O)NCc1ccco1)CCN(Cc1cccc(C(F)(F)F)c1)CC2 | 17%[9.04 µM] | . | . | . | -1% | .
O=C(/C=C/c1ccc(Cl)cc1Cl)NCCSCc1ccccc1 | -4% | 16% | -96* | 11% | 0% | 7%
O=C1NC[C@@H](CCCCN2C[C@H](Cc3ccc(O)cc3)N(CCc3ccccc3)C(=O)C2=O)N(CC2CCCCC2)C1=O | -1% | 0% | -7 | 1% | 1% | .
Cc1nn(C)c(C)c1NC(=O)COc1ccc(Cl)cc1 | 6.5µM* | -30% | 21 | -8% | 2.6µM* | -14%
CC(C)Cc1nc2cc(NS(=O)(=O)N(C)C)cc(C(=O)N3CCc4sccc4C3)c2n1C | 5% | . | . | . | 0% | .
O=C(Nc1ccc(S(=O)(=O)Nc2nccs2)cc1)c1cnc(Cl)c(Cl)c1 | ? | 2% | 42 | 1% | ? | 4%
COCCCNC(=O)c1ccc(Cn2c(=O)c3ccccc3n(Cc3ccccc3C)c2=O)cc1 | ? | 16µM* | 6 | ? | ? | -9%
CCc1nc2c(OCC(=O)C(C)(C)C)cccn2c1N(C)C(=O)Nc1ccccc1OC | ? | 10% | 12 | 15% | -27% | .
CCS(=O)(=O)c1ccc2oc(Nc3cccc(OC)c3)nc2c1 | ? | -18% | -12 | -17% | ? | -7%
